Assay results taken from PubChem BioAssay.
Activity calls are given as the source filed them.

Tests used:
[1] = tested on: Human papillomavirus type 1a protein E7 (residues 44-93); experiment: HPV1a E7 fragment binders on microarrays, primary screen, biochemical, small-molecule microarray, residues 44-93, 635 nm fluorescence (AID 1108); details: small-molecule microarray binding, fluorescence 635 nm; higher = more signal;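 further: E7 fragment applied at 1 µg/mL in TBST for 1 h at 4 C; score combines spot fluorescence with its signal to noise ratio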
[2] = modulators of HCV replicon luciferase signal, primary screen, HCV replication inhibitor project, Huh7 cells, luciferase reporter (AID 1109); details: 48 h, higher = more signal;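 further: huh7 hepatoma cells harbouring a luciferase neomycin HCV replicon reporter; luciferase luminescence as measure of HCV replicon replication; test concentration not given here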
[3] = molecular target: Left-right determination factor 2 (Homo sapiens) (UniProt O00292); experiment: LEFTY2 binders on small-molecule microarrays, primary screen, biochemical, small-molecule microarray, 635 nm fluorescence scan (AID 1110); details: LEFTY2 binding, higher = more signal
Chain of Left-right determination factor 2 (Homo sapiens) (O00292 whole entry, looked up): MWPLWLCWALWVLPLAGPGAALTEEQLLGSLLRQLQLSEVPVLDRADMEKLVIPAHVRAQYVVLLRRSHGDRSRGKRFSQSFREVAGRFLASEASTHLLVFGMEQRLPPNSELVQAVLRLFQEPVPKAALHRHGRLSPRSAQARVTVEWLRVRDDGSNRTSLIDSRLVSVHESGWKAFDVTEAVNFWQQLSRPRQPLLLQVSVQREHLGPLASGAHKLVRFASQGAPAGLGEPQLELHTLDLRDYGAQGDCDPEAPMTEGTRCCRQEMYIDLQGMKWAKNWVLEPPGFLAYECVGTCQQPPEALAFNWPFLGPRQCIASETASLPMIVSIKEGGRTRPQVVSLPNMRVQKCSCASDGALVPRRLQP

[4] = molecular target: Calmodulin-1 (Homo sapiens) (UniProt P0DP23); experiment: CALM1 binders on microarrays, EGTA buffer, profiling panel, biochemical, small-molecule microarray, Cy5-labelled CALM1 (AID 1111); details: Cy5-CALM1 binding fluorescence, higher = more signal;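 further: labelled calmodulin applied in Tris saline Tween buffer holding calcium plus EGTA and DTT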
[5] = molecular target: Calmodulin-1 (Homo sapiens) (UniProt P0DP23); experiment: calcium-bound CALM1 binders on microarrays, profiling panel, artefact control for SMM control-protein annotation, biochemical, small-molecule microarray, Cy5-labelled CALM1, plus calcium (AID 1112); details: Cy5-CALM1 binding fluorescence, higher = more signal;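 further: score merges spot fluorescence with signal to noise from triplicate slides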
[6] = small-molecule microarray binders of probe aWnt5a, primary screen, biochemical, biotinylated probe, 635/667 nm fluorescence (AID 1113); details: higher = more signal;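 further: score merges 667 nm fluorescence intensity with signal-to-noise per printed feature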
[7] = small-molecule microarray binders of probe aShh, primary screen, biochemical, biotinylated probe, 635/667 nm fluorescence (AID 1114); details: higher = more signal;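 further: probe is biotin-labelled aShh protein from a stem cell growth factor screen; measures binding of labelled protein to compounds printed on the slide; score merges feature fluorescence at 667 nm with signal-to-noise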
[8] = small-molecule microarray binders of probe aNog, primary screen, biochemical, biotinylated probe, 635/667 nm fluorescence (AID 1115); details: higher = more signal;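 further: probe is biotinylated aNog protein used at 0.15 µg/mL for 1 h at 4 C; z-score combines 667 nm fluorescence of each spot with its signal to noise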
[9] = molecular target: Torsin-1A-interacting protein 1 (Homo sapiens) (UniProt Q5JTV8); experiment: LAP1 binders from COS7 cell lysate, primary screen, small-molecule microarray, 635/667 nm fluorescence (AID 1116); details: COS7-hLAP1 lysate binding, 635 nm fluorescence, higher = more signal
Chain of Torsin-1A-interacting protein 1 (Homo sapiens) (Q5JTV8 whole entry, looked up): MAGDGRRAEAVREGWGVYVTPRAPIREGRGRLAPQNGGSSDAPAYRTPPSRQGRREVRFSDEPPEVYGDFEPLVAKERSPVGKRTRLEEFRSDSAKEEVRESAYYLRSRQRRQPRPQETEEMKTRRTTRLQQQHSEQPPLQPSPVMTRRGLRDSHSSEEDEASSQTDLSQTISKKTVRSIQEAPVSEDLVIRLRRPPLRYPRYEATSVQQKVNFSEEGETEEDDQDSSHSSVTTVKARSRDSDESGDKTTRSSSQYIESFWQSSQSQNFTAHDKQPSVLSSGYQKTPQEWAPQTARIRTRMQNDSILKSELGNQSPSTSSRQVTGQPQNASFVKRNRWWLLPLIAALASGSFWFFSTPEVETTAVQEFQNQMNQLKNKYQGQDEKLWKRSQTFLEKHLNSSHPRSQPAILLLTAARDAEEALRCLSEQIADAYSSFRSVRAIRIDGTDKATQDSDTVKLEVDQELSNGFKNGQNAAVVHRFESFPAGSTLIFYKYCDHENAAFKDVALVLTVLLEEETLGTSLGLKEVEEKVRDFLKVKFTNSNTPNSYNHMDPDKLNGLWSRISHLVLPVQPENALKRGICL

[10] = molecular target: Alpha-bungarotoxin (Bungarus multicinctus) (UniProt P60615); experiment: alpha-bungarotoxin binders on microarray, profiling panel, artefact control for SMM control protein annotation, biochemical, small-molecule microarray, Alexa647 label, 635/667 nm fluorescence (AID 1117); details: alpha-BTX-A647 binding fluorescence, higher = more signal
Chain of Alpha-bungarotoxin (Bungarus multicinctus) (P60615 whole entry, looked up): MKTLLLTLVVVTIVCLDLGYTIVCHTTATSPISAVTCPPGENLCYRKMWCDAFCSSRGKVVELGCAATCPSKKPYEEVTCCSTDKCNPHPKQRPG

Albumin (Bos taurus) = Albumin (Bos taurus) (UniProt P02769); experiment: bovine serum albumin binders on microarray, profiling panel, artefact control for SMM control protein annotation, biochemical, small-molecule microarray, Alexa647 label, 635/667 nm fluorescence (AID 1118); details: BSA-A647 binding, fluorescence 635 nm, higher = more signal;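 further: score merges 667 nm emission intensity and signal-to-noise per printed compound spot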
Chain of Albumin (Bos taurus) (P02769 whole entry, looked up): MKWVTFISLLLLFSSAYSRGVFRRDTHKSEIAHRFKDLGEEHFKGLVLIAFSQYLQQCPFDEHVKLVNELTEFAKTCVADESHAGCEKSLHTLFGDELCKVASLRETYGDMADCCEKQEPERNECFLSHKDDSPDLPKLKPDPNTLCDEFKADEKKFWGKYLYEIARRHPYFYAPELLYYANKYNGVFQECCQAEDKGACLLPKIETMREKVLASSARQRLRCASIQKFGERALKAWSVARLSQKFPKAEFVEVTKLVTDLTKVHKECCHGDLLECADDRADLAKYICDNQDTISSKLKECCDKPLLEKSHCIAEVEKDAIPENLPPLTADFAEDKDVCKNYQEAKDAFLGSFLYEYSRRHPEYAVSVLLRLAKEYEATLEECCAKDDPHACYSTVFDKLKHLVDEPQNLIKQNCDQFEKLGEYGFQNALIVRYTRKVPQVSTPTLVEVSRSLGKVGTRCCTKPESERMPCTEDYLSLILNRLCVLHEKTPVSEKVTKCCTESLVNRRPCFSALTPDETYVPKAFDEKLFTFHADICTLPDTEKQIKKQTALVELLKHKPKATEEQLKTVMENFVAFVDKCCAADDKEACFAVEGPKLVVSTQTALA

[11] = small-molecule microarray binders of probe aXIP, primary screen, biochemical, NeuroSMM set, 635/667 nm fluorescence (AID 1119); details: higher = more signal, called active from +8 up or from −8 down;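 further: probe is the protein aXip251-270 applied at 1 µg/mL to compound-printed slides; binding of probe to printed compounds measured as 667 nm fluorescence plus signal to noise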
[12] = small-molecule binders of probe aNOTCH3, primary screen, biochemical, small-molecule microarray, 635/667 nm fluorescence (AID 1120); details: higher = more signal;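 further: probe is a biotin-tagged antibody raised against NOTCH3 rather than NOTCH3 protein; score merges spot fluorescence near 667 nm with spot signal to noise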
[13] = small-molecule binders of probe aNOTCH2, primary screen, biochemical, small-molecule microarray, 635/667 nm fluorescence (AID 1121); details: higher = more signal;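 further: score merges feature fluorescence read at 667 nm with its signal to noise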
[14] = molecular target: Carbonic anhydrase 2 (Homo sapiens) (UniProt P00918); experiment: CAII small-molecule binders, profiling panel, biochemical, small-molecule microarray, Alexa647-labelled CAII (AID 1122); details: CAII-A647 binding fluorescence, higher = more signal
[15] = COS7 lysate on small-molecule microarray, probe aHis, 635 nm (AID 1123); details: COS7 cell lysate, fluorescence, higher = more signal;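 further: z-score combines 667nm fluorescence intensity with signal-to-noise per printed compound spot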
[16] = compound binding in COS7 lysate, probe aLAP1, primary screen, cell lysate, small-molecule microarray (AID 1124); details: probe aLAP1, fluorescence, higher = more signal;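 further: lysate comes from COS7 cells expressing LAP1 and is applied at 0.3 µg/mL; score merges spot fluorescence near 667 nm with signal-to-noise over triplicate slides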
Sam68 (KHDRBS1) = experiment: Sam68 small-molecule binders, primary screen, biochemical, small-molecule microarray, 635 nm fluorescence (AID 1125); details: small-molecule microarray binding, higher = more signal;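 further: score merges 667 nm channel intensity with signal to noise over triplicate slides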
[17] = tested on: Chordin-like protein 2 (CHRDL2); experiment: CHRDL2 small-molecule binders, primary screen, biochemical, small-molecule microarray, 635 nm fluorescence (AID 1126); details: small-molecule microarray binding, fluorescence 635 nm; higher = more signal;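 further: printed compound slides probed with Chrdl2 protein at 4 µg/mL for 1 h at 4 C; score merges 667 nm emission intensity with signal to noise over three replicate slides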
[18] = molecular target: Concanavalin-A (Canavalia ensiformis) (UniProt P02866); experiment: ConA small-molecule binders, primary screen, artefact control for SMM control protein annotation, biochemical, small-molecule microarray, Alexa647 label, 635 nm (AID 1127); details: ConA-A647 binding fluorescence, higher = more signal;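 further: z combines 667 nm emission intensity with signal-to-noise across three replicate slides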
Chain of Concanavalin-A (Canavalia ensiformis) (P02866 whole entry, looked up): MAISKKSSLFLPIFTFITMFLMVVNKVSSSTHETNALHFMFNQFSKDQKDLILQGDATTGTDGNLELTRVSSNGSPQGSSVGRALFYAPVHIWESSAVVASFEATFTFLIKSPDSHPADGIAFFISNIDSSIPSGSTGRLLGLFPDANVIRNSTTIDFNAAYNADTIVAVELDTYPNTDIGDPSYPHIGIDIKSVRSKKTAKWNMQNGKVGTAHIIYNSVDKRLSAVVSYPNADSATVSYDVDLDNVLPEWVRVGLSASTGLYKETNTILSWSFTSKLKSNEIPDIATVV

Compound | composite z-score [1] | z-score [2] | composite z-score [3] | composite z-score [4] | composite z-score [5] | composite z-score [6] | composite z-score [7] | composite z-score [8] | composite z-score [9] | composite z-score [10] | composite z-score (Albumin (Bos taurus)) | composite Z-score [11] | composite z-score [12] | composite z-score [13] | composite z-score [14] | composite z-score [15] | composite z-score [16] | composite z-score (Sam68 (KHDRBS1)) | composite z-score [17] | composite z-score [18]
CCCN1C(=O)[C@@]2(c3ccc([N+](=O)[O-])cc3)CC(=O)N(CC34CC5CC(CC(C5)C3)C4)[C@@H]2c2ccc(CO)cc21 | 0.0595 | -0.767 | -0.242 | -0.0921 | -0.647 | -0.0203 | -0.0519 | -0.873 | -0.38 | -0.0061 | 0.391 | -0.316 (inactive) | 0.056 | -0.199 | 0.302 | 0.634 | -0.193 | -0.83 | -0.229 | 0.0674
O=C(O)[C@H](Cc1ccccc1)n1cc(C2(O)CCCCC2)nn1 | 0.792 | -0.96 | 0.678 | -0.259 | -0.691 | -0.263 | 0.527 | -0.0899 | 0.281 | 0.0396 | 0.568 | 0.217 (inactive) | 0.0191 | -0.147 | 0.54 | 1.46 | 0.0496 | 1.01 | -0.0151 | 0.463
CCCC#C[Si](O[C@H](CC)c1cn(Cc2ccccc2)nn1)(C(C)C)C(C)C | 1.29 | -0.283 | 0.631 | -0.0722 | -0.337 | 0.0799 | -0.153 | -0.234 | 0.927 | 1.11 | 0.603 | 0.244 (inactive) | 0.151 | 0.0263 | 0.365 | 0.855 | -0.193 | 0.793 | 0.379 | 0.572
CCOC(=O)C1=CC[C@@H](c2ccc(OC)cc2)N(S(=O)(=O)c2ccc(C)cc2)[C@H]1CC | 1.18 | -2.44 | 0.349 | 1.84 | 0.436 | 0.0438 | -0.221 | 1.48 | 0.482 | 1 | 0.894 | -0.0608 (inactive) | 0.164 | 0.0684 | 0.579 | 1.85 | 0.133 | 1.33 | -0.483 | 1.07
COc1ccc(C(O)C2C=CC3C(=O)N(C)C(=O)C3N2N(c2ccccc2)c2ccccc2)cc1 (stereo not given) | -1.14 | -0.336 | -0.302 | 0.531 | 0.625 | 0.0102 | -0.0843 | 0.83 | 0.74 | 0.844 | 0.86 | 0.828 (inactive) | 0.016 | -0.0657 | 0.728 | 1.49 | 0.0978 | 0.731 | 0.0617 | 0.632
COc1cc(OC)c(C(O)C2C=CC3C(=O)N(c4ccccc4)C(=O)C3N2Nc2ccc(C(C)C)cc2)cc1Br (stereo not given) | 1.22 | -0.533 | 0.513 | 1.34 | 0.382 | 0.238 | 0.158 | 1.68 | 0.695 | 1.92 | 0.971 | -0.382 (inactive) | 0.274 | 0.236 | 0.426 | 2.76 | 0.231 | 1.28 | 0.1 | 1.07
C=CCN1Cc2ccccc2[C@H]2OC(c3ccc(OCCCO)cc3)=N[C@@]2(CCS(=O)(=O)c2ccccc2)C1=O | 1.26 | -1.56 | 0.62 | 1.64 | 0.472 | 0.0704 | -0.0056 | -0.0831 | 1.49 | 1.21 | 0.465 | 1.79 (inactive) | 0.0562 | -0.0135 | 0.614 | 3.07 | 0.333 | 1.31 | 0.843 | 1.16
CCCCC(=C=CC[C@H](O)c1ccc(CO)o1)CCO | 0.906 | -0.401 | 0.346 | 0.155 | -0.363 | -0.124 | 0.137 | 0.2 | 0.906 | 0.221 | 0.86 | -0.334 (inactive) | -0.0544 | -0.0404 | 0.54 | 0.143 | -0.311 | 0.864 | 0.386 | 0.689
COC(=O)C(CC#Cc1ccc2c(c1)[C@]1(C(=O)N2)[C@H](C(=O)N2CCc3cc(OC)c(OC)cc3C2)[C@H]2C(=O)O[C@H](c3ccccc3)[C@H](c3ccccc3)N2[C@@H]1c1ccccc1OCCO)C(=O)OC | -0.099 | -2.09 | 0.815 | 1.02 | -0.509 | -0.0161 | -0.0289 | 0.682 | 1.59 | 2.65 | 0.27 | 0.112 (inactive) | 0.0793 | -0.135 | 0.59 | 2.3 | -0.461 | 1.3 | 0.463 | 1.14
O=C1O[C@H](c2ccccc2)[C@H](c2ccccc2)N2[C@H]1[C@@H](C(=O)N1CCN(c3ncccn3)CC1)[C@]1(C(=O)Nc3ccc(C#CCCO)cc31)[C@H]2c1ccc(O)cc1 | 1.08 | -1.38 | -0.379 | 0.562 | 0.323 | 0.0215 | 0.0684 | -0.0927 | 0.516 | 1.55 | 0.627 | -0.777 (inactive) | 0.171 | -0.11 | 0.413 | 1.88 | 0.608 | 0.574 | 0.0231 | 1.01
CN(C)c1ccc(C(O)C2C=CC3C(=O)N(Cc4ccccc4)C(=O)C3N2n2cnnc2)cc1 (stereo not given) | -1.17 | -0.32 | 0.205 | -0.207 | -0.363 | -0.0037 | 0.108 | -0.0086 | 0.304 | 0.255 | -0.184 | 0.111 (inactive) | -0.0023 | -0.0993 | 0.244 | 0.0348 | -0.0894 | -0.671 | 0.245 | -0.46
COC(=O)C[C@H]1O[C@@]2(C[C@@H]1[Si](C)(C)C)C(=O)N(C)c1ccccc12 | 1.06 | -0.83 | 0.392 | -0.197 | -0.273 | -0.0643 | -0.362 | 0.273 | -0.116 | 0.586 | 0.18 | -0.701 (inactive) | 0.0306 | -0.111 | 0.288 | 0.689 | 0.186 | 0.86 | 0.268 | 0.332
